Results as given in PubChem BioAssay (EPA / NIEHS).
Results filed as inconclusive are left out. Active and inactive are the calls of the source. How the source made its calls, unless noted: active means hit-call score of the fitted dose curve at least 0.9, where 1 is the maximum; inactive means score below 0.9.

Key:
[1] = CCTE_Harrill_HTTr_CellCount_MCF7: CCTE's Cell Proliferation Assessment for the High-Throughput Transcriptomics (HTTr) Platform, Harrill Lab (AID 2284012; active means hit-call score of the fitted dose curve at least 0.9, where 1 is the maximum;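 further: cells exposed to compound for six hours; intended direction is loss of nuclei count meaning fewer cells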)
Summary of the method: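 Cell count served as viability reporter: loss of Hoechst-stained nuclei, counted by high content imaging, marks decreased growth or survival. Exposure was 6 h in MCF-7 cells across eight concentrations, with DMSO as baseline.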

[2] = CCTE_Shafer_MEA_acute_burst_number: CCTE's Neural Acute Assay for Single-Electrode Bursts, Shafer Lab (AID 2284013)
Summary of the method: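 Burst totals were derived with adaptive spike detection (8x rms threshold) on filtered signals from rat cortical cultures; change relative to pre-treatment baseline after 40-min compound exposure (0.03-40 uM) was fitted in the negative direction against DMSO.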

[3] = CCTE_Shafer_MEA_acute_burst_duration_mean: CCTE's Neural Acute Assay for Mean Burst Duration, Shafer Lab (AID 2284014);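 further: hits are decreases in mean burst duration relative to DMSO controls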
Summary of the method: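 Acute exposure of mature rat cortical networks (DIV 13 or 15) grown on microelectrode arrays to 0.03-40 uM compound. Mean burst duration compared with the 40-min pre-dose baseline over a 40-min post-dose recording at 37 C.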

[4] = CCTE_Shafer_MEA_acute_per_burst_spike_number_mean: CCTE's Neural Acute Assay for Average Number of Spikes Per Burst, Shafer Lab (AID 2284015);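 further: hits are decreases in mean spikes per burst versus baseline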
Summary of the method: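 Read-out: percent change in mean spikes per burst, each well's post-exposure 40-min recording versus its own 40-min baseline. Rat cortical cultures, DIV 13 or 15, compounds 0.03-40 uM; DMSO is negative control, loss-of-signal fitting.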

[5] = CCTE_Shafer_MEA_acute_interburst_interval_mean: CCTE's Neural Acute Assay for Mean Interburst Interval, Shafer Lab (AID 2284016);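 further: percent change of mean interburst interval versus each well's own pre-dose baseline; curves fitted for decrease in interburst interval relative to DMSO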
Summary of the method: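 Rat cortical cultures, DIV 13/15; 20 min equilibration, 40 min baseline, compound 0.03-40 uM, 40 min re-recording, 37 C. Spikes detected at 8x rms noise (300-5000 Hz band-pass). Endpoint: % change in interburst interval, fitted in loss direction vs DMSO.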

[6] = CCTE_Shafer_MEA_acute_burst_percentage_mean: CCTE's Neural Acute Assay for Percentage of Spikes in a Burst, Shafer Lab (AID 2284017);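 on AC50: curve fitted for loss of signal so potency reflects decreased burst percentage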
Summary of the method: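 Rat cortical cultures, DIV 13/15, 37 C. Spikes detected at 8x rms noise (300-5000 Hz band-pass). Burst spikes/total spikes averaged across electrodes per well; % change post- vs pre-treatment (40 min each), loss-of-signal fit vs DMSO.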

[7] = CCTE_Shafer_MEA_acute_burst_percentage_std: CCTE's Neural Acute Assay for Standard Deviation of Burst Percentage, Shafer Lab (AID 2284018);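 further: fitted in the negative direction so actives lower burst percentage SD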
Summary of the method: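 Primary rat cortical neurons on 16-electrode MEA wells were recorded 40 min at baseline (DIV 13 or 15), then 40 min after compound (0.03-40 uM), at 37 C. Well value is SD across electrodes of spikes-in-bursts/total spikes; endpoint is percent change, DMSO-referenced.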

[8] = CCTE_Shafer_MEA_acute_per_network_burst_spike_number_mean: CCTE's Neural Acute Assay for Average Number of Spikes in a Network Burst, Shafer Lab (AID 2284019);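 on AC50: curve fitted for loss of signal so actives reduce spikes per network burst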
Summary of the method: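 Acute exposure of rat primary cortical networks (DIV 13/15) on MEAs; adaptive spike detection at 8x rms noise, 37 C. Percent change in spikes per network burst after 40 min with compound (0.03-40 uM), negative direction vs DMSO.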

[9] = CCTE_Shafer_MEA_acute_per_network_burst_spike_number_std: CCTE's Neural Acute Assay for Standard Deviation of Number of Spikes in a Network Burst, Shafer Lab (AID 2284020);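 further: fitted for decrease in spike-number SD versus DMSO so actives lower it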
Summary of the method: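 Acute MEA exposure, rat cortical neurons, 0.03-40 uM. Per-well % change versus own baseline; DMSO as negative control.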

[10] = CCTE_Shafer_MEA_acute_per_network_burst_electrodes_number_mean: CCTE's Neural Acute Assay for Mean Number of Electrodes in a Network Burst, Shafer Lab (AID 2284021);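 further: curves fitted for decreases only so hits reduce electrodes per burst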
Summary of the method: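 Cultures of rat cortex neurons were exposed on DIV 13 or 15 to compounds at 0.03-40 uM in at least three wells each. Activity over 40 min before and 40 min after exposure at 37 C gave the percent change in electrodes per network burst.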

Q: With `CCCCc1ccccc1` as the molecule, how does the outcome [1] read?
A: inactive

Q: With `O=C(O)CF` as the molecule, how does the outcome [1] read?
A: inactive

Q: For `COCCOCCO`, which outcome [2] is on record?
A: inactive

Q: What about the outcome [3] of the same molecule?
A: inactive

Q: And the outcome [4]?
A: inactive

Q: What about the outcome [5] of the same molecule?
A: inactive

Q: What about the outcome [6] of the same molecule?
A: inactive

Q: What about the outcome [7] of the same molecule?
A: inactive

Q: What about the outcome [8] of the same molecule?
A: inactive

Q: And the outcome [9]?
A: inactive

Q: What about the outcome [10] of the same molecule?
A: inactive

Q: For `CCC1(c2ccccc2)C(=O)N=C(O)NC1=O` (stereo not given), which outcome [1] is on record?
A: inactive

Q: What about the outcome [2] of the same molecule?
A: inactive

Q: And the outcome [3]?
A: inactive

Q: And the outcome [4]?
A: inactive

Q: And the outcome [5]?
A: inactive

Q: And the outcome [6]?
A: inactive

Q: And the outcome [7]?
A: inactive

Q: What about the outcome [8] of the same molecule?
A: inactive

Q: What about the outcome [9] of the same molecule?
A: inactive

Q: And the outcome [10]?
A: inactive

Q: With `CC(C)(C)c1ccccc1OP(=O)(Oc1ccccc1)Oc1ccccc1` as the molecule, how does the AC50 [2] read?
A: 1.23 µM (active)

Q: And the outcome [3]?
A: inactive

Q: And the AC50 [4]?
A: 7.23 µM (active)

Q: What about the outcome [5] of the same molecule?
A: inactive

Q: What about the AC50 [6] of the same molecule?
A: 6.79 µM (active)

Q: What about the AC50 [7] of the same molecule?
A: 5 µM (active)

Q: What about the outcome [8] of the same molecule?
A: inactive

Q: What about the AC50 [9] of the same molecule?
A: 5 µM (active)

Q: And the AC50 [10]?
A: 5 µM (active)

Q: With `C/C(=N\NC(=O)Nc1cc(F)cc(F)c1)c1ncccc1C(=O)O` as the molecule, how does the outcome [1] read?
A: inactive

Q: Which outcome [1] does the source give for `[N-]=[N+]=[N-]` here?
A: inactive

Q: What about the outcome [2] of the same molecule?
A: inactive

Q: What about the outcome [3] of the same molecule?
A: inactive

Q: And the outcome [4]?
A: inactive

Q: What about the outcome [5] of the same molecule?
A: inactive

Q: And the outcome [6]?
A: inactive

Q: And the outcome [7]?
A: inactive

Q: What about the outcome [8] of the same molecule?
A: inactive

Q: And the outcome [9]?
A: inactive

Q: What about the outcome [10] of the same molecule?
A: inactive

Q: Which outcome [1] does the source give for `CC(C)(C)OOC(C)(C)C` here?
A: inactive

Q: For `CC(Cl)(Cl)C(=O)O`, which outcome [1] is on record?
A: inactive

Q: What about the outcome [2] of the same molecule?
A: inactive

Q: What about the outcome [3] of the same molecule?
A: inactive

Q: What about the outcome [4] of the same molecule?
A: inactive

Q: And the outcome [5]?
A: inactive

Q: What about the outcome [6] of the same molecule?
A: inactive

Q: And the outcome [7]?
A: inactive

Q: And the outcome [8]?
A: inactive

Q: And the outcome [9]?
A: inactive

Q: And the outcome [10]?
A: inactive

Q: With `CCOP(=S)(OCC)SCSCC` as the molecule, how does the outcome [1] read?
A: inactive

Q: Which results are given for `ClC(Cl)(Cl)c1ccccc1`?
A: outcome [1]: inactive; outcome [2]: inactive; outcome [3]: inactive; outcome [4]: inactive; outcome [5]: inactive; outcome [6]: inactive; outcome [7]: inactive; outcome [8]: inactive; outcome [9]: inactive; outcome [10]: inactive

Q: Which outcome [1] does the source give for `Nc1ccc2ccccc2c1` here?
A: inactive

Q: What about the outcome [2] of the same molecule?
A: inactive

Q: And the outcome [3]?
A: inactive

Q: And the outcome [4]?
A: inactive

Q: And the outcome [5]?
A: inactive

Q: And the outcome [6]?
A: inactive

Q: And the outcome [7]?
A: inactive

Q: What about the outcome [8] of the same molecule?
A: inactive

Q: What about the outcome [9] of the same molecule?
A: inactive

Q: And the outcome [10]?
A: inactive

Q: Which outcome [1] does the source give for `CC(O)C#N` (stereo not given) here?
A: inactive

Q: What does the source list for `COP(=O)(CCC(=O)NCO)OC`?
A: outcome [2]: inactive; outcome [3]: inactive; AC50 [4]: 0.145 µM (active); outcome [5]: inactive; outcome [6]: inactive; outcome [7]: inactive; outcome [8]: inactive; outcome [9]: inactive; outcome [10]: inactive

Q: What does the source list for `CCOP(=S)(Oc1ccc([N+](=O)[O-])cc1)c1ccccc1` (stereo not given)?
A: outcome [1]: inactive; outcome [2]: inactive; outcome [3]: inactive; outcome [4]: inactive; outcome [5]: inactive; outcome [6]: inactive; outcome [7]: inactive; outcome [8]: inactive; outcome [9]: inactive; outcome [10]: inactive

Q: With `c1ccc2c(c1)Nc1ccccc1S2` as the molecule, how does the outcome [1] read?
A: inactive

Q: And the AC50 [2]?
A: 3.97 µM (active)

Q: And the AC50 [3]?
A: 34.9 µM (active)

Q: What about the outcome [4] of the same molecule?
A: inactive

Q: And the AC50 [5]?
A: 4.14 µM (active)

Q: And the AC50 [6]?
A: 25.8 µM (active)

Q: And the outcome [7]?
A: inactive

Q: And the outcome [8]?
A: inactive

Q: And the AC50 [9]?
A: 27.3 µM (active)

Q: What about the AC50 [10] of the same molecule?
A: 7.45 µM (active)

Q: For `CCOP(=S)(NC(C)C)Oc1ccccc1C(=O)OC(C)C` (stereo not given), which outcome [1] is on record?
A: inactive

Q: With `CCC(C)(C)c1ccc(O)cc1` as the molecule, how does the AC50 [2] read?
A: 0.283 µM (active)

Q: And the outcome [3]?
A: inactive

Q: And the outcome [4]?
A: inactive

Q: And the AC50 [5]?
A: 0.0877 µM (active)

Q: What about the AC50 [6] of the same molecule?
A: 9.06 µM (active)

Q: And the outcome [7]?
A: inactive

Q: And the outcome [8]?
A: inactive

Q: What about the AC50 [9] of the same molecule?
A: 8.27 µM (active)

Q: Which outcome [1] does the source give for `O=C(O)C1C(C(=O)O)C2(Cl)C(Cl)=C(Cl)C1(Cl)C2(Cl)Cl` (stereo not given) here?
A: inactive

Q: What about the outcome [2] of the same molecule?
A: inactive

Q: What about the outcome [3] of the same molecule?
A: inactive

Q: And the outcome [4]?
A: inactive

Q: And the outcome [5]?
A: inactive

Q: And the outcome [6]?
A: inactive

Q: And the outcome [7]?
A: inactive

Q: And the outcome [8]?
A: inactive

Q: What about the outcome [9] of the same molecule?
A: inactive

Q: And the outcome [10]?
A: inactive

Q: For `CCCCC(CC)COP(=O)(Oc1ccccc1)Oc1ccccc1` (stereo not given), which outcome [1] is on record?
A: inactive

Q: What about the outcome [2] of the same molecule?
A: inactive

Q: And the outcome [3]?
A: inactive

Q: And the outcome [4]?
A: inactive

Q: What about the outcome [5] of the same molecule?
A: inactive

Q: What about the AC50 [6] of the same molecule?
A: 23.7 µM (active)

Q: What about the AC50 [7] of the same molecule?
A: 15 µM (active)

Q: What about the outcome [8] of the same molecule?
A: inactive

Q: And the outcome [9]?
A: inactive

Q: And the outcome [10]?
A: inactive

Q: For `CC(C)(C)N(NC(=O)c1ccc(Cl)cc1)C(=O)c1ccccc1`, which outcome [1] is on record?
A: inactive

Q: With `ClC1=C(Cl)C2(Cl)C3C(Cl)C(Cl)CC3C1(Cl)C2(Cl)Cl` (stereo not given) as the molecule, how does the outcome [1] read?
A: inactive

Q: And the outcome [2]?
A: inactive

Q: What about the outcome [3] of the same molecule?
A: inactive

Q: What about the outcome [4] of the same molecule?
A: inactive

Q: And the outcome [5]?
A: inactive

Q: And the AC50 [6]?
A: 0.29 µM (active)

Q: What about the outcome [7] of the same molecule?
A: inactive

Q: What about the AC50 [8] of the same molecule?
A: 0.309 µM (active)

Q: And the outcome [9]?
A: inactive

Q: And the outcome [10]?
A: inactive

Q: With `O=C(O)C(Cl)Cl` as the molecule, how does the outcome [1] read?
A: inactive

Q: With `CCOc1ccc(C(C)(C)COCc2cccc(Oc3ccccc3)c2)cc1` as the molecule, how does the outcome [1] read?
A: inactive

Q: What about the outcome [2] of the same molecule?
A: inactive

Q: And the outcome [3]?
A: inactive

Q: What about the outcome [4] of the same molecule?
A: inactive

Q: And the AC50 [5]?
A: 23.1 µM (active)

Q: What about the AC50 [6] of the same molecule?
A: 25.4 µM (active)

Q: What about the outcome [7] of the same molecule?
A: inactive

Q: And the outcome [8]?
A: inactive

Q: What about the outcome [9] of the same molecule?
A: inactive

Q: What about the outcome [10] of the same molecule?
A: inactive

Q: With `CCOC(=O)c1ccccc1C(=O)OCC` as the molecule, how does the outcome [1] read?
A: inactive

Q: Which results are given for `Cc1ccc(N)cc1N`?
A: outcome [1]: inactive; outcome [2]: inactive; outcome [3]: inactive; outcome [4]: inactive; outcome [5]: inactive; outcome [6]: inactive; outcome [7]: inactive; outcome [8]: inactive; outcome [9]: inactive; outcome [10]: inactive
